Assay results as given in PubChem BioAssay (NCATS).
“And” between values parts separate entries of the source, which are not always exact repeats. Equal entries are not always repeated. Records with an inconclusive call do not appear. Where a call stands in place of a potency, no number is given. The source made the active and inactive calls. Unless noted, the call rests on the fitted dose curve; in most records, active means well fitted curve in either direction with a large enough effect (not every such curve was filed as active); inconclusive means small, poorly fitted or top-dose-only effect, or another doubt; inactive means flat fitted curve, though single readings scatter.

Key:
[1] = AP1 Signaling Pathway (AID 357);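 further: ME-180 reporter cells stimulated with EGF at its EC50 level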
How it was run: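 Read-out was the 460nm/530nm emission ratio (excitation 405nm) after CCF4 loading for 2.5 hours at room temperature. Cells carried an AP-1-driven beta-lactamase reporter, were stimulated with EC50 EGF plus compound for 5 hours, and AC50 values came from titrations.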

[2] = target: Cytochrome P450 1A2 (Homo sapiens) (UniProt P05177); assay: p450-cyp1a2 (AID 410; calls by dose curve)
Sequence of Cytochrome P450 1A2 (Homo sapiens) (P05177 whole entry, looked up): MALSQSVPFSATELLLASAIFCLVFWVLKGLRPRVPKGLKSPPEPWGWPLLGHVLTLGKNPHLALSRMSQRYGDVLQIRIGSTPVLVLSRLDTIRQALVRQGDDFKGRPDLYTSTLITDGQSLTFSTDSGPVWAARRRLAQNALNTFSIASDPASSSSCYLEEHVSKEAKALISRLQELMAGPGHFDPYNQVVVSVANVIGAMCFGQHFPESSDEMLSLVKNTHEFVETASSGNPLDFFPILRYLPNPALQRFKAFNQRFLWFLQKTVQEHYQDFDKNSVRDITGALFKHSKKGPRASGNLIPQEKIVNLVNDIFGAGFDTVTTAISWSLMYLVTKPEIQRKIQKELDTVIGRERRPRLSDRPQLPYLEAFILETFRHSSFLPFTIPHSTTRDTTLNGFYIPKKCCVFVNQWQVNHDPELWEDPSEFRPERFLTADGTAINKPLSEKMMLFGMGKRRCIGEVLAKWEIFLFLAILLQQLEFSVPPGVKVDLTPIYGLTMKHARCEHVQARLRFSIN
How it was run: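 Inhibition was calculated relative to 57 uM furafylline (full inhibition). The reaction used human CYP1A2 at 20nM with Luciferin-ME at its Km, 100uM, driven by an NADPH-regenerating system for 60 min at room temperature.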

[3] = NFAT Signaling Pathway (AID 444); conditions: Jurkat NFAT-bla M1, carbachol, beta-lactamase ratio, 5 h;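 further: carbachol stimulus at about its EC50 of 1 µM final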
How it was run: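 Jurkat cells with NFAT-driven β-lactamase reporter and co-expressed M1 receptor, stimulated with carbachol (final 1 uM, ~EC50), compound titration, 5 h at 37 °C. CCF4 loaded 1 h at RT; 460/530 nm ratio gave %activity and AC50.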

[4] = Stat Signaling Pathway (AID 446);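 further: ME-180 cervical cancer cells given 40 pM IL-6 alongside compound; SIE-controlled beta-lactamase reporter measured as 460/530 nm FRET emission ratio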
How it was run: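 Reporter line: ME-180 cervical carcinoma, SIE-beta-lactamase. Treatment: compound with 40 pM IL-6, 5 hrs, 37 C, in low-serum OPTI-MEM with 10 mM HEPES pH 7.3. Detection: 460/530 nm fluorescence.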

[5] = target: Mitogen-activated protein kinase 10 (Mus musculus) (UniProt Q61831); assay: JNK3 AlphaScreen Assay (AID 530);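 further: kinase came from lysate of stimulated human HepG2 cells; signal reports phosphorylation of biotinylated GST-cJun 1-79 at Ser73 with 10 µM ATP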
How it was run: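 qHTS format: compounds tested as titrations against IL-1beta/TNF-alpha-activated HepG2 lysate JNK3 with biotin-GST-cJun substrate and 10 uM ATP at room temperature. Loss of anti-phospho-cJun AlphaScreen signal indicates inhibition.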

[6] = target: 3',5'-cyclic-AMP phosphodiesterase 4B (Homo sapiens) (UniProt Q07343); assay: qHTS Assay for Inhibitors of PDE-IV (AID 607; active means well fitted activation curve with a large enough effect in the main read-out, with a control signal flat, not every such curve was filed as active)
Sequence of 3',5'-cyclic-AMP phosphodiesterase 4B (Homo sapiens) (Q07343 whole entry, looked up): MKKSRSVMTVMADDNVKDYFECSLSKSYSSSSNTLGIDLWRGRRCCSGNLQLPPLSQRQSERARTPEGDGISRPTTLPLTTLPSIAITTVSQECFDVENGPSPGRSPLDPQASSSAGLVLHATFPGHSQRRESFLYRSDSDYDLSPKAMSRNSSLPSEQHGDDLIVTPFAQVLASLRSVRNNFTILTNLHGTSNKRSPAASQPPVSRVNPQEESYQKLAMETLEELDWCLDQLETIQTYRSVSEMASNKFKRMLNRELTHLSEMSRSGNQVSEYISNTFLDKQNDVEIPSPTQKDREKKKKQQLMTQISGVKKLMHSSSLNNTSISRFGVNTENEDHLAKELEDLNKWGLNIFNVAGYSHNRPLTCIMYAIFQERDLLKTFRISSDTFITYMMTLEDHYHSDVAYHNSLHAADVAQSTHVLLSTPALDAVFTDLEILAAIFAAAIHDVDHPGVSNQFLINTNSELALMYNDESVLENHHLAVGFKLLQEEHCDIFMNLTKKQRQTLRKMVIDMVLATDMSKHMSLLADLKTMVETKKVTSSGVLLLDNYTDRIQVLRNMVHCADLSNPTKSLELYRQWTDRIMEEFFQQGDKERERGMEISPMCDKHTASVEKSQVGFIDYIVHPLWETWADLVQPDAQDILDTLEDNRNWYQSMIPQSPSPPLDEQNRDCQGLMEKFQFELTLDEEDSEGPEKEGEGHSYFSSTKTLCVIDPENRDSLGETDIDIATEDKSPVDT
How it was run: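 Cell-based read-out of cAMP via a modified cyclic nucleotide-gated channel and membrane potential dye (535/590 nm) in HEK293 cells expressing PDE4 endogenously. Compounds tested up to 22.9 uM final; 100 uM RO 20-1724 reference.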

[7] = target: Cytochrome P450 3A4 (Homo sapiens) (UniProt P08684); assay: qHTS Assay for Activators of Cytochrome P450 3A4 (AID 885; active means well fitted curve in the direction sought with a large enough effect; an effect the other way counts as inactive or inconclusive; further: nearly all actives have a fitted effect of over 65% in size)
Sequence of Cytochrome P450 3A4 (Homo sapiens) (P08684 whole entry, looked up): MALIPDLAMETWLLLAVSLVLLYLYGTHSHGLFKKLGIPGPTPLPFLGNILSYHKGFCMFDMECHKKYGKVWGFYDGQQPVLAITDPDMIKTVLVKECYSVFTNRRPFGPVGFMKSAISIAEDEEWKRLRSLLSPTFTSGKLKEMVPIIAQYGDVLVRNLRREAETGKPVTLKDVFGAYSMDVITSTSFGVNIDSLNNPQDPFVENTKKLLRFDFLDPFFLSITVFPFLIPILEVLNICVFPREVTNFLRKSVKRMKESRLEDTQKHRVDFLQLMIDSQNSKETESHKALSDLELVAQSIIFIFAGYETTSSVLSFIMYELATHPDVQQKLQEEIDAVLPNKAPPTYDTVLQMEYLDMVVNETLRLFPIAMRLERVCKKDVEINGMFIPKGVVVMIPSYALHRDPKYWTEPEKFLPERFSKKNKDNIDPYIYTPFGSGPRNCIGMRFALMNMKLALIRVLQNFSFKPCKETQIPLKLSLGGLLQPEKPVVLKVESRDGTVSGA
How it was run: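 Signal was normalized against complete inhibition by 57 uM ketoconazole. The reaction used 20nM CYP3A4 with 25uM Luciferin-PPXE, 10-min compound preincubation and a 60-min NADPH-supported step at RT.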

[8] = qHTS Assay for Lipid Storage Modulators (AID 1519; calls by dose curve); conditions: Drosophila S3 cells, BODIPY lipid droplet/cell ratio, laser cytometry, cells loaded with oleic acid
How it was run: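 Cells seeded at 5,000 per well were treated with compounds over a concentration series and loaded with oleic acid (400 uM, as added). Lipid droplet fluorescence (488 nm excitation, 500-530 nm channel) was read by laser-scanning cytometry and normalized to 20 uM Triacsin C.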

[9] = target: Ubiquitin carboxyl-terminal hydrolase 1 (Homo sapiens) (UniProt O94782); assay: Inhibitors of USP1/UAF1: Pilot qHTS (AID 504865; active means well fitted curve in the direction sought with a large enough effect; an effect the other way counts as inactive or inconclusive;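 further: rhodamine fluorescence freed from ubiquitin-rhodamine substrate followed over time; top concentration of the series differs between compounds; nearly all actives have a fitted effect of over 35% in size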)
Sequence of Ubiquitin carboxyl-terminal hydrolase 1 (Homo sapiens) (O94782 whole entry, looked up): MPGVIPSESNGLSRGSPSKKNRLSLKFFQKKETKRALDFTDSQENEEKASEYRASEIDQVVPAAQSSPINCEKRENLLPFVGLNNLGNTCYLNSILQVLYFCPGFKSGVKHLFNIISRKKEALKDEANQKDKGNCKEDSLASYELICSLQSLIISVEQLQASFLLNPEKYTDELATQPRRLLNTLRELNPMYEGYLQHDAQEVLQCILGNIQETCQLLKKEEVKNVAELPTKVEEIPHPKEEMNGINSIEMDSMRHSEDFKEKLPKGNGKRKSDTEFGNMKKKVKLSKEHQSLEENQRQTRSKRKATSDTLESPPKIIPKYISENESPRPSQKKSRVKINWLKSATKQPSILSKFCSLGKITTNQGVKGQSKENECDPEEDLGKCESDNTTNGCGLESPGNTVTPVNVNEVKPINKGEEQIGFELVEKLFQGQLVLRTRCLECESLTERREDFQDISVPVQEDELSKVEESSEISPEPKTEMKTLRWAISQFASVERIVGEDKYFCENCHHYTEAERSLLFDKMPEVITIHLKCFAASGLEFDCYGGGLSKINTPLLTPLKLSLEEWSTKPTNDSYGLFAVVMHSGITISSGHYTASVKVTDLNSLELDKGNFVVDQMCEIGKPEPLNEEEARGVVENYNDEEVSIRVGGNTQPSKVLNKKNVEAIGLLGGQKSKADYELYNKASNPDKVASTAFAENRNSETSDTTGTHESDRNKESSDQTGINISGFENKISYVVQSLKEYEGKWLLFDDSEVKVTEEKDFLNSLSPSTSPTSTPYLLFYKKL
How it was run: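 1nM USP1/UAF1 + cpd, 15 min RT; start w/ Ub-Rho 150nM final; kinetic FL 480/540 nm, 6 reads q60 s. Buffer 50mM HEPES pH 7.8, 0.5mM EDTA, 1mM TCEP, 0.01% Tween-20, 0.1 mg/ml BSA.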

[10] = target: Glucocorticoid receptor (Homo sapiens) (UniProt P04150); assay: GR-EFC Redistribution (AID 451; calls by dose curve; further: potency means the concentration at half of the fitted maximal effect); conditions: CHO-K1 GR-EFC translocation, beta-gal luminescence, 2 h
Sequence of Glucocorticoid receptor (Homo sapiens) (P04150 whole entry, looked up, the tested form may be a part): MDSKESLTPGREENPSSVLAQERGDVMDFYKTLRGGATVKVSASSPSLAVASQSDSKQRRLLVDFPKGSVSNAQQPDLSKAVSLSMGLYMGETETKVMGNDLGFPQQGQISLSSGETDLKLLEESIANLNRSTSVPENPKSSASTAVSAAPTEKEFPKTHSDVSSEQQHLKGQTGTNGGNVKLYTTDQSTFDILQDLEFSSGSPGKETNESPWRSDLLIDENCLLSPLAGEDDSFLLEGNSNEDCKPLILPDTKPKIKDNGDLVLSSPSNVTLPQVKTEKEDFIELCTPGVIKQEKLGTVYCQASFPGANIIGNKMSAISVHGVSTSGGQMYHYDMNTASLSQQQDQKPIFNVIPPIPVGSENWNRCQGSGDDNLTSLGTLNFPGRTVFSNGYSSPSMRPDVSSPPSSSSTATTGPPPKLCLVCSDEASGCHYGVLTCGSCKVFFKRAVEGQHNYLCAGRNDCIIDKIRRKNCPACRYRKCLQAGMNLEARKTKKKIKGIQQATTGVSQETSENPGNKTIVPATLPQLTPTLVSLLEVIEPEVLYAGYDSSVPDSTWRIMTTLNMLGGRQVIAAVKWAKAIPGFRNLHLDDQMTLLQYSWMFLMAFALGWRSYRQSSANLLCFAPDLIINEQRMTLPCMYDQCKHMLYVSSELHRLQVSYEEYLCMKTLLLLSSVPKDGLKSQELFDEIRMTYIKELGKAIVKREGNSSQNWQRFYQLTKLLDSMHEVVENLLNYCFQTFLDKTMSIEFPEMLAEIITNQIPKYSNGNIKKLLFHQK
How it was run: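 CHO-K1 cells expressing nuclear EA and GR-ED fragments of b-gal; compounds titrated up to 46 uM final, 2 h at 37 C. GR nuclear translocation read as complemented b-gal luminescence after 1 h RT detection.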

[11] = target: ATP-dependent 6-phosphofructokinase (Trypanosoma brucei brucei) (UniProt O15648); assay: qHTS Assay to Find Inhibitors of T. brucei phosphofructokinase: hit validation (AID 492961; active means well fitted curve in the direction sought with a large enough effect; an effect the other way counts as inactive or inconclusive)
Sequence of ATP-dependent 6-phosphofructokinase (Trypanosoma brucei brucei) (O15648 whole entry, looked up): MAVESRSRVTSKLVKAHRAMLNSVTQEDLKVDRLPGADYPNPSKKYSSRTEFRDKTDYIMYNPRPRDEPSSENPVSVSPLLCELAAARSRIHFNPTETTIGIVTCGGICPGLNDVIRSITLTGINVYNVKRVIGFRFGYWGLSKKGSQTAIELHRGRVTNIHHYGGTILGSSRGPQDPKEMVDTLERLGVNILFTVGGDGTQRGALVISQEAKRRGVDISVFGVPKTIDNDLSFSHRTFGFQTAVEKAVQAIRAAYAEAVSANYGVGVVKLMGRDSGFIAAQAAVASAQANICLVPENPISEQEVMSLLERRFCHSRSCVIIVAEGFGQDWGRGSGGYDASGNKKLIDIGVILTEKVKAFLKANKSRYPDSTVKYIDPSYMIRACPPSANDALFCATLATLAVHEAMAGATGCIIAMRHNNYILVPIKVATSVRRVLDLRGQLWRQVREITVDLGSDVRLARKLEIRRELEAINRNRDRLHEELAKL
How it was run: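 Luminescence from ADP-Glo reports ADP generated as T. brucei PFK (1.25 nM) phosphorylates 0.5 mM fructose-6-phosphate using 0.1 mM ATP. Reactions ran 45 min at room temperature, pH 8.0.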

[12] = target: Luciferin 4-monooxygenase (Photinus pyralis) (UniProt P08659); assay: Biochemical firefly luciferase enzyme assay for NPC (AID 624030; active means well fitted curve in the direction sought with a large enough effect; an effect the other way counts as inactive or inconclusive;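 further: purified P. pyralis luciferase at 10 nM with luciferin and ATP substrate; nearly all actives have a fitted effect of over 70% in size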)
Sequence of Luciferin 4-monooxygenase (Photinus pyralis) (P08659 whole entry, looked up): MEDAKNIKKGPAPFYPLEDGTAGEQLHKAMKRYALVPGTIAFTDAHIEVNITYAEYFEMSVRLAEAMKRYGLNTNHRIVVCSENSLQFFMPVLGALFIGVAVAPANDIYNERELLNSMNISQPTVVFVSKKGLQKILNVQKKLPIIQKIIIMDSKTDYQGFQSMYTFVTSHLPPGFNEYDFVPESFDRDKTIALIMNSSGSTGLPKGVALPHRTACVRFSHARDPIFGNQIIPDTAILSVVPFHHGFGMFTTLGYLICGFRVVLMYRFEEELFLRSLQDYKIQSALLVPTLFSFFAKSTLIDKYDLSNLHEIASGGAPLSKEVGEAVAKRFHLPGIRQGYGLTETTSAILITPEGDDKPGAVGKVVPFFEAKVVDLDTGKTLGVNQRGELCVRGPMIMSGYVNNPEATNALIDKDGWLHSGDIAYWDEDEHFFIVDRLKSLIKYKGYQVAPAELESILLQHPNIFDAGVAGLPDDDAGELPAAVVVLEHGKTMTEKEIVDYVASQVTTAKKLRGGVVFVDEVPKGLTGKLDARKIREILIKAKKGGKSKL
How it was run: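 Purified P. pyralis luciferase at 10 nM in 50 mM Tris Acetate (final), luminescence read within 5 minutes of enzyme addition to compounds. Activity normalised to PTC124 versus DMSO; concentration-response curves classed by r2, magnitude and activity.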

[13] = qHTS profiling for inhibitors of Plasmodium falciparum proliferation (AID 504749; active means well fitted curve in the direction sought with a large enough effect; an effect the other way counts as inactive or inconclusive; further: nearly all actives have a fitted effect of over 60% in size); conditions: P. falciparum in erythrocytes, SYBR Green DNA, 72 h
How it was run: (§1)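 Readout was DNA-dye fluorescence from lysed cultures, ex 485/em 535 nm. Parasitized red cells had grown 72 h with compound; data scaled between 0.29 uM artemisinin and DMSO wells and corrected using vehicle-only plates.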

C2A = assay: as above; conditions: P. falciparum in erythrocytes, SYBR Green DNA, 72 h; series mostly up to 28.7 µM
How it was run: as §1

CP217 = assay: as above; conditions: P. falciparum in erythrocytes, SYBR Green DNA, 72 h; series mostly up to 28.7 µM
How it was run: as §1

CP252 = assay: as above; conditions: P. falciparum in erythrocytes, SYBR Green DNA, 72 h; series mostly up to 12.8 µM
How it was run: as §1

CP256 = assay: as above; conditions: P. falciparum in erythrocytes, SYBR Green DNA, 72 h; series mostly up to 28.7 µM
How it was run: as §1

CP262 = assay: as above; conditions: P. falciparum in erythrocytes, SYBR Green DNA, 72 h; series mostly up to 28.7 µM
How it was run: as §1

[14] = target: Glucocorticoid receptor (Homo sapiens) (UniProt P04150); assay: GR-GFP Redistribution (AID 450;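 active means compounds whose dose series gives a full or clear partial fitted curve of increased nuclear translocation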; further: potency means the concentration at half of the fitted maximal effect); conditions: U2OS GR-GFP nuclear translocation, laser cytometry, 2 h
[15] = measured here: cell count channel max response
[16] = measured here: lipid channel max response

With `CCN(CC)C(=O)N[C@@H]1C[C@H]2c3cccc4[nH]cc(c34)C[C@@H]2N(C)C1` the outcome [1] was “inactive”, the Potency [2] was “inactive” and the activity change, negative = inhibition ([3]; at 17.2 µM (top of the series)) was 3.13% (inactive) and -9.31% (inactive). For the same compound, the outcome [4] was “inactive”, the outcome [5] was “inactive” and the Potency [6] was “inactive”. For the same compound, the Potency [7] was “inactive”, the activity change, negative = inhibition ([8]; at 25.7 µM (top of the series)) was 2.1% (inactive) and 1.29% (inactive) and the max response [8, 15] was -3.13% and -3.55%. The max response [8, 16] was -0.685% and -2.23% and the Potency [9] was “inactive”.
With `C/C=C1\C[C@H](C)[C@@](O)(CO)C(=O)OCC2=CCN3CC[C@@H](OC1=O)[C@@H]23` the outcome [1] was “inactive”, the Potency [2] was “inactive” and the activity change, negative = inhibition ([3]; at 17.2 µM (top of the series)) was -20.5% (inactive). The outcome [4] was “inactive”, the Potency [10] was > 20.6 µM (inactive) and the outcome [5] was “inactive”. The Potency [6] was “inactive”, the activity change, negative = inhibition ([8]; at 25.7 µM (top of the series)) was 0.17% (inactive) and the max response [8, 15] was 4.82%. The max response [8, 16] was 5.25%.
For `CC(C)N(CC[C@@](C(N)=O)(c1ccccc1)c1ccccn1)C(C)C`, the outcome [1] was “inactive”, the Potency [2] was “inactive” and the outcome [4] was “inactive”. The outcome [5] was “inactive”, the Potency [6] was “inactive” and the Potency [7] was “inactive”. For the same compound, the activity change, negative = inhibition ([8]; at 25.7 µM (top of the series)) was 0.14% (inactive), the max response [8, 15] was -13.9% and the max response [8, 16] was -14.1%. For the same compound, the Potency [11] was “inactive”, the Potency [12] was “inactive” and the activity, negative = inhibition ([13]; at 28.7 µM (top of the series), parasite line A) was 9.42% (inactive). For the same compound, the activity, negative = inhibition ([13]; at 28.7 µM (top of the series), parasite line B) was 2.7% (inactive), the Potency (C2A) was “inactive” and the Potency (CP217) was “inactive”. The Potency (CP252) was “inactive”, the Potency (CP256) was “inactive” and the Potency (CP262) was “inactive”.
With `COc1ccc(NC(=O)N2CCC3(CC2)CCN(C(=O)Oc2ccccc2)CC3)cc1` the outcome [1] was “inactive”, the activity change, negative = inhibition ([3]; at 7.69 µM (top of the series)) was 5.41% (inactive) and the outcome [4] was “inactive”. For the same compound, the Potency [10] was > 46 µM (inactive), the outcome [5] was “inactive” and the Potency [6] was “inactive”. For the same compound, the activity change, negative = inhibition ([8]; at 57.5 µM (top of the series)) was -1.68% (inactive), the max response [8, 15] was -23.2% and the max response [8, 16] was -21.9%.
With `CCN[C@]1(c2cccs2)CCCCC1=O` the outcome [1] was “inactive”, the activity change, negative = inhibition ([3]; at 17.2 µM (top of the series)) was -19.9% (inactive) and the outcome [4] was “inactive”. The Potency [14] was > 20.6 µM (inactive), the Potency [10] was > 20.6 µM (inactive) and the outcome [5] was “inactive”. The Potency [6] was “inactive”, the activity change, negative = inhibition ([8]; at 25.7 µM (top of the series)) was 0.601% (inactive) and the max response [8, 15] was -13.4%. For the same compound, the max response [8, 16] was -12.8%, the Potency [11] was “inactive” and the Potency [12] was “inactive”. For the same compound, the activity, negative = inhibition ([13]; at 12.8 µM (top of the series), parasite line A) was -1.5% (inactive), the activity, negative = inhibition ([13]; at 12.8 µM (top of the series), parasite line B) was -1.41% (inactive) and the Potency (C2A) was “inactive”. For the same compound, the Potency (CP217) was “inactive”, the Potency (CP252) was “inactive” and the Potency (CP256) was “inactive”. The Potency (CP262) was “inactive”.
In the case of `C=C[C@]12CN(C)[C@H]3C1[C@@]1(C(=O)Nc4ccccc41)[C@H]1C[C@H]2[C@H]3CO1`, the outcome [1] is reported as “inactive”, the Potency [2] is reported as “inactive” and the outcome [4] is reported as “inactive”. The Potency [10] was > 20.6 µM (inactive), the Potency [6] was “inactive” and the activity change, negative = inhibition ([8]; at 25.7 µM (top of the series)) was -5.3% (inactive). For the same compound, the max response [8, 15] was -11.8%, the max response [8, 16] was -17.8% and the Potency [9] was “inactive”.
In the case of `COP(=O)(OC)[C@@H](O)C(Cl)(Cl)Cl`, the outcome [1] is reported as “inactive”, the activity change, negative = inhibition ([3]; at 17.2 µM (top of the series)) is reported as -11.8% (inactive) and the outcome [4] is reported as “inactive”. The Potency [14] was > 20.6 µM (inactive), the Potency [10] was > 20.6 µM (inactive) and the outcome [5] was “inactive”. The Potency [6] was “inactive”, the activity change, negative = inhibition ([8]; at 25.7 µM (top of the series)) was -2.04% (inactive) and the max response [8, 15] was 5.96%. The max response [8, 16] was 2.5% and the Potency [9] was “inactive”.
